Inconclusive results are not listed. Calls of active or inactive are those of the source. Calls come from the whole dose curve; as a rule, active = well fitted cell-killing curve with a large enough effect; inconclusive = small, poorly fitted or top-dose-only effect, or effect the other way; inactive = flat fitted curve, though single readings scatter.
Columns and labels:
Test in all cases: Primary qHTS to identify gynecologic anti-cancer compounds using libraries of approved drugs and bioactive compounds (AID 1345084); note: nearly all actives have a fitted effect of over 55% in size
Conditions in all cases: Gynecologic cancer cell panel viability, ATPlite luminescence, 48 h; series mostly up to 57.5 µM
OV90 = test system: OV90
Method in brief: (§1)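 Cell viability after 48 h drug treatment, ATPlite luminescence readout; five doses.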

PA-1 = test system: PA-1
Method in brief: as §1

SKOV3 = test system: SKOV3
Method in brief: as §1

Tov-21-G = test system: Tov-21-G
Method in brief: as §1

Tov112D = test system: Tov112D
Method in brief: as §1
% is set by controls: 0 for no effect and ±100 for the full control effect.

C=C(C)C1CCC2(C(=O)O)CCC3(C(=O)O)C(CCC4C5(C)CCC(O)C(C)(C(=O)O)C5CCC43C)C12 (stereo not given)
inactive: Potency (OV90) | Potency (PA-1) | Potency (SKOV3) | Potency (Tov-21-G) | Potency (Tov112D)

C[C@@H]1O[C@@H](O[C@H]2[C@H](O[C@H]3[C@H](O[C@H]4CC[C@@]5(C)C(CC[C@]6(C)C5CC=C5[C@@H]7CC(C)(C)C[C@@H](O)[C@]7(C)CC[C@]56C)[C@@]4(C)CO)O[C@H](C(=O)O)[C@@H](O)[C@@H]3O)OC[C@H](O)[C@@H]2O)[C@H](O)[C@H](O)[C@H]1O (stereo not given in full)
inactive: activity change, negative = cytotoxicity (OV90) -3.06% [at 11.6 µM] | activity change, negative = cytotoxicity (PA-1) -1.53% [at 11.6 µM] | activity change, negative = cytotoxicity (SKOV3) -7.2% [at 11.6 µM] | activity change, negative = cytotoxicity (Tov-21-G) -1.97% [at 11.6 µM] | activity change, negative = cytotoxicity (Tov112D) -12.3% [at 11.6 µM]

COc1ccc2nc(S(=O)(=O)Cc3ncc(C)c(OC)c3C)[nH]c2c1
inactive: Potency (OV90) | Potency (PA-1) | Potency (SKOV3) | Potency (Tov-21-G) | Potency (Tov112D)

COc1cc2c(cc1O)[C@H](c1ccc(O[C@@H]3O[C@H](CO)[C@@H](O)[C@H](O)[C@H]3O)c(OC)c1)[C@@H](CO)[C@](O)(CO)C2
inactive: Potency (OV90) | Potency (PA-1) | Potency (SKOV3) | Potency (Tov-21-G) | Potency (Tov112D)

CC(=O)/C=C/[C@H]1[C@](C)(O)[C@@H](O)[C@H](OC(C)=O)C2C(C)(C)CCC[C@@]21C (stereo not given in full)
inactive: Potency (OV90) | Potency (PA-1) | Potency (SKOV3) | Potency (Tov-21-G) | Potency (Tov112D)

O=C(O)Cc1ccc2oc(-c3ccc(NC(=O)/C=C/c4ccc(Br)cc4)c(F)c3)nc2c1
inactive: Potency (OV90) | Potency (PA-1) | Potency (SKOV3) | Potency (Tov-21-G) | Potency (Tov112D)
